Test results taken from the antibiotic and cytotoxicity screens of Wong et al. (2023).
In all, about 39,000 compounds went through this assay and about 3,300 (8.5%) were called active. Shown is part of a subset that was picked to be rich in actives.

These compounds were tested on HepG2 (assay: cytotoxicity call (relative viability < 0.9)). Conditions: 10 µM.

SMILES | cytotoxicity call
C[C@@H]1CN([C@H](C)CO)C(=O)c2c(c3ccccc3n2C)-c2ccccc2CO[C@@H]1CN(C)C(=O)NC1CCCCC1 | inactive
CCC=CCC=CCC=CCC=CCC=CCCCC(=O)OCC [OMEGA-3-ACID ESTERS (EPA shown) ] | inactive
C[C@H]1CN([C@@H](C)CO)C(=O)c2cc(C#CCc3ccccc3)cnc2O[C@@H]1CN(C)CC1CCOCC1 | inactive
C[C@@H]1CCCCO[C@H](CN(C)Cc2ccc3c(c2)OCO3)[C@@H](C)CN([C@H](C)CO)C(=O)c2cc(NC(=O)C3CCCCC3)ccc2O1 | active
C[C@@H]1CCCCO[C@@H](CN(C)Cc2ccc(C(F)(F)F)cc2)[C@@H](C)CN([C@@H](C)CO)C(=O)c2cc(NC(=O)Cc3ccccc3)ccc2O1 | active
c1cn2c3c(n1)CCCc3c1cc(C3CCCCC3)ccc12 | inactive
C[C@@H]1CN([C@@H](C)CO)S(=O)(=O)c2ccc(C#Cc3ccncc3)cc2O[C@H]1CN(C)C(=O)C1CCC1 | active
O=C(C[C@@H]1C[C@@H]2c3cc(NC(=O)NC4CCCC4)ccc3O[C@@H]2[C@H](CO)O1)NCc1ccc(-c2ccccc2)cc1 | inactive
COc1ccc(CN(C)C[C@H]2OCCCC[C@H](C)Oc3ccc(NC(=O)NC4CCCCC4)cc3C(=O)N([C@H](C)CO)C[C@H]2C)cc1 | inactive
COc1ccc(S(=O)(=O)N(C)C[C@@H]2Oc3c(NC(=O)Nc4cccc5ccccc45)cccc3C(=O)N([C@@H](C)CO)C[C@H]2C)cc1 | inactive
COC(=O)[C@H](Cc1ccccc1)N1CC2=C[C@H](C3CC3)n3c(=O)n(C)c(=O)n3[C@@H]2[C@H]1[C@H](O)Cc1ccccc1 | inactive
COc1ccc2c(c1)OC1c3ccc(OC)cc3OCC21 (configuration not stated) | inactive
COc1ccc(NC(=O)O[C@H]2[C@H](OC(=O)Nc3ccccc3-c3ccccc3)[C@@H](OC(=O)Nc3ccccc3-c3ccccc3)[C@@H](OC)O[C@@H]2COC(=O)NCCCCCC(=O)NO)cc1 | inactive
COc1ccc(C#Cc2cnc3c(c2)C(=O)N([C@H](C)CO)C[C@H](C)[C@H](CN(C)C(=O)NC(C)C)O3)cc1OC | inactive
c1ccc(-c2cccs2)nc1 | inactive
Cc1noc(C)c1NC(=O)Nc1cccc2c1O[C@@H](CN(C)Cc1ccc(Cl)c(Cl)c1)[C@@H](C)CN([C@H](C)CO)C2=O | inactive
COc1ccc(NC(=O)Nc2ccc3c(c2)C(=O)N([C@@H](C)CO)C[C@H](C)[C@H](CN(C)Cc2ccc(-c4ccccc4)cc2)O3)cc1 | inactive
COc1ccc([Si](C)(C)[C@H]2[C@H](CCO)O[C@@]3(C(=O)N(Cc4ccc(N5CCCCC5=O)cc4)c4ccccc43)[C@@H]2C)cc1 | inactive
Cl.NCCc1ccc(O)c(O)c1 | active
C[C@H](CO)N1C[C@H](C)[C@@H](CN(C)S(C)(=O)=O)Oc2ccc(NC(=O)Cn3cnnn3)cc2CC1=O | inactive
C[C@H](CO)N1C[C@H](C)[C@@H](CN(C)Cc2ccc(Cl)c(Cl)c2)Oc2c(NC(=O)Nc3ccc(C(F)(F)F)cc3)cccc2C1=O | active
C[C@@H]1CN([C@H](C)CO)S(=O)(=O)c2ccc(C#CCC3CCCC3)cc2O[C@H]1CN(C)C(=O)c1cnccn1 | inactive
COc1ccc(S(=O)(=O)Nc2ccc3c(c2)[C@@H]2C[C@@H](CC(=O)NCC4CC4)O[C@H](CO)[C@@H]2O3)cc1 | inactive
O=C(C[C@@H]1C[C@H]2c3cc(NS(=O)(=O)c4ccccc4)ccc3O[C@H]2[C@H](CO)O1)NCC(F)(F)F | inactive
N=C(N)SCCN | inactive
O=C(CCCCC(=O)N/N=C/[C@H](O)[C@@H](O)[C@H](O)CO)NO | inactive
O=C1N[C@@H](Cc2c[nH]c3ccccc23)COC(=O)[C@H](Cc2ccc(F)cc2)CCC=CC[C@H]1CC(=O)N(CCO)Cc1ccccc1 | inactive
